The results in this text go back to the supplement of paper PMC9694430.

The structures appear in SMILES notation.

The first assay has as its system T1, LOC_OS01G52050-cb004.
T1 sequence (whole entry): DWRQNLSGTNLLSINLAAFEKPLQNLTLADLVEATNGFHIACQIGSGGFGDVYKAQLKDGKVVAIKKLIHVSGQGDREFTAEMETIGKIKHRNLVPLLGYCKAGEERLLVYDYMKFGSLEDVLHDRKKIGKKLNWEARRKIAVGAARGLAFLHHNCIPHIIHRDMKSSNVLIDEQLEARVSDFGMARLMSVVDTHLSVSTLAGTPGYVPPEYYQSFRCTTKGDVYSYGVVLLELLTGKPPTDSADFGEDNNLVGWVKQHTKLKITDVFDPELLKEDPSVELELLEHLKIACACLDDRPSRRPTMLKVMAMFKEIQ
The experiment in a line: thermal shift delta Tm vs DMSO control; higher = stronger stabilization (binding). The note with it: 12.5 µM; protein concentration 2 µM. The gist of the method:
(§1)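 Compounds dissolved in DMSO were added to purified rice kinase domain constructs, which had been expressed in E. coli, for differential scanning fluorimetry. Each well held 19.5 μl of 2 μM kinase in 100 mM potassium phosphate pH 7.5, 150 mM NaCl, 10% glycerol and 5 × SYPRO Orange. Fluorescence was followed from 25°C to 95°C at a rate of 0.05°C/s. Shifts in Boltzmann-fitted melting temperature are triplicate means relative to DMSO-only protein.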
Take `O=C1NC(=O)C(=Cc2ccc(-c3ccc(F)cc3)o2)S1` (stereo in doubt): the “thermal shift delta Tm” value was 0.58 °C.
On the same count and under the same terms, the result for `CONC(=O)c1ccccc1Nc1cc(Nc2cc(C)nn2C(C)C)ncc1Cl` reads 3.96 °C.
In the case of `O=C(O)c1ccc2c3c1cccc3c(=O)n1c3ccccc3nc21`, the “thermal shift delta Tm” value amounted to 1.18 °C.
`OC1CCC(Oc2cccc3cnc(Nc4ccc5nc[nH]c5c4)nc23)CC1` (centres undefined): the “thermal shift delta Tm” value turned out to be 3.63 °C.
On the same count and under the same terms, the result for `CN1CCN(Cc2ccc(-c3cnc4[nH]cc(-c5ccc6[nH]ccc6c5)c4c3)cc2)CC1` reads 9.93 °C.
The same measure, in the same setting: as for `Cc1cc(N2CCOCC2)cc2[nH]c(-c3c(NC[C@@H](O)c4cccc(Cl)c4)cc[nH]c3=O)nc12`, the figure is 3.88 °C; as for `S=C(NCc1ccc2c(c1)OCO2)N1CCN(c2ncnc3c2oc2ccccc23)CC1` [Amuvatinib (MP-470)], 1.3 °C; as for `COc1cc2c(N3CCN(C(=O)Nc4ccc(OC(C)C)cc4)CC3)ncnc2cc1OCCCN1CCCCC1` [Tandutinib (MLN518)], 0.86 °C.
In the case of `COc1cc(-c2cc(-c3ccc(N4CCNCC4)cc3)cnc2C)cc(OC)c1OC`, the “thermal shift delta Tm” value was determined as 0.04 °C.
Same read-out and setting: the result for `O=C(Nc1ccc(OC(F)(F)F)cc1)c1sccc1NCc1ccnc2ccccc12` reads 3.68 °C; that for `Cc1nc2ccc(-n3ncc(C(=O)c4cc5ccccc5[nH]4)c3N)cc2[nH]1`, 1.9 °C; that for `CC(C)n1ncnc1-c1cn2c(n1)-c1ccc(O[C@@H](C)C(N)=O)cc1OCC2`, 0.31 °C.
For the compound `O=C(O)[C@]1(Cc2cccc(Nc3nccs3)n2)CC[C@@H](Oc2cccc(Cl)c2F)CC1`, the “thermal shift delta Tm” value is 13.5 °C.
For `O=C(O)CCC(=O)Nc1ccc(Br)cn1` [Bikinin], the “thermal shift delta Tm” value is 0.34 °C.
As for `CCOc1cc2ncc(C#N)c(Nc3ccc(OCc4ccccn4)c(Cl)c3)c2cc1NC(=O)/C=C/CN(C)C` [Neratinib (HKI-272)], the “thermal shift delta Tm” value was 2.11 °C.
`O=C(Nc1cccc(C(F)(F)F)c1)c1cccc2cc(Oc3cc(CO)ncn3)ccc12`: the “thermal shift delta Tm” value is 0.38 °C.
For the compound `CC1(C)C=Cc2c(ccc3c2OC[C@@H](c2ccc(O)cc2O)C3)O1` [Glabridin], the “thermal shift delta Tm” value turned out to be 4.83 °C.
The same measure, in the same setting: the result for `COc1ccccc1-c1cc(Nc2cccc(CS(N)(=O)=O)c2)ncn1` reads 0.9 °C.
Regarding `Cc1ccc(C(=O)Nc2ccc(Oc3cc4cnn(C)c4cc3-c3cn[nH]c3)c(F)c2)c(=O)n1-c1ccc(F)cc1`, the “thermal shift delta Tm” value was determined as 2.17 °C.
Same read-out and setting: the result for `CCS(=O)(=O)c1cccc(-c2cc(C(=O)NC3CCN(C)CC3)c(C)c3[nH]c4ncc(C)cc4c23)c1` reads 6.44 °C.
Still for that read-out and setting: as for `CCc1cncnc1N1CCN(Cc2nc3ccc(C(F)(F)F)cc3[nH]2)CC1`, the figure is 0.17 °C; as for `Cc1ccc(NC(=O)c2ccc(CN3CCN(C)CC3)cc2)cc1Nc1nccc(-c2cccnc2)n1` [Imatinib (STI571)], 0.62 °C.
Regarding `CCn1c(=O)c(-c2ccc(Cl)cc2Cl)cc2cnc(Nc3ccc(N4CCNCC4)c(F)c3)nc21`, the “thermal shift delta Tm” value was determined as 5.06 °C.
For `COc1cc(N2CCN(C)CC2)ccc1Nc1ncc2c(n1)N(C)c1ccccc1C(=O)N2`, the “thermal shift delta Tm” value was -0.22 °C.
With `CCn1c(-c2nonc2N)nc2cnc(Oc3cccc(NC(=O)c4ccc(OCCN5CCOCC5)cc4)c3)cc21`, the “thermal shift delta Tm” value stood at 0.93 °C.
As to `O=C1Cc2c([nH]c3ccc(Br)cc23)-c2ccccc2N1` [Kenpaullone], the “thermal shift delta Tm” value came out at 5.21 °C.
Turning to `COC(=O)Nc1ccc(-c2nc(N3CCOCC3)c3cnn(C4CCN(C(=O)OC)CC4)c3n2)cc1`, the “thermal shift delta Tm” value worked out at 0.25 °C.
Consider `Nc1ncc(-c2ccnc(Nc3ccncc3)n2)c(CC2CC2)n1`, for which the “thermal shift delta Tm” value was determined as 0.96 °C.
For the compound `C=CC(=O)Nc1ccc2ncnc(Nc3cccc(Br)c3)c2c1`, the “thermal shift delta Tm” value was 0 °C.
On the same count and under the same terms, as for `COc1nccc(-c2c(-c3ccc(F)cc3)ncn2C2CCC(O)CC2)n1` (centres undefined), the figure is 0.27 °C.
On the same count and under the same terms, as for `CC(C)Nc1cc(-c2c[nH]c(C(=O)N[C@H](CO)c3cccc(Cl)c3)c2)c(Cl)cn1`, the figure is 2.18 °C; as for `CN1CCN(Cc2ccc(NC(=O)Nc3ccc(Oc4ccnc(N)n4)cc3)cc2C(F)(F)F)CC1`, 1.93 °C.
Still for that read-out and setting: the result for `O=C(NCCO)c1cccc(-c2cc(Nc3ccc(OC(F)(F)F)cc3)ncn2)c1` reads 1.46 °C; that for `CC(C)(O)CNc1ncc(-c2ccnc(Nc3ccnc(Cl)c3)n2)c(CC2CC2)n1`, 0.5 °C.
For the compound `O=C1NC(=O)C(c2ccccc2[N+](=O)[O-])=C1Nc1ccc(O)c(Cl)c1`, the “thermal shift delta Tm” value is -0.24 °C.
Same read-out and setting: as for `CCOc1cc(N2CCC(O)CC2)ccc1Nc1ncc2c(n1)N(C)c1ccccc1C(=O)N2C`, the figure is -0.47 °C.
Still for that read-out and setting: as for `COc1ccc(-c2ccc3ncc4c(c3c2)n(-c2ccc(N3CCNCC3)c(C(F)(F)F)c2)c(=O)n4C)cn1`, the figure is 4.2 °C.

The next assay relates to LOC_OS01G57100-cb003. Described as above. The note with it: 12.5 µM; protein concentration 2 µM. The method, boiled down:
as §1
For `O=C1NC(=O)C(=Cc2ccc(-c3ccc(F)cc3)o2)S1` (stereo in doubt), the “thermal shift delta Tm” value worked out at 3.43 °C.
As for `CONC(=O)c1ccccc1Nc1cc(Nc2cc(C)nn2C(C)C)ncc1Cl`, the “thermal shift delta Tm” value stood at 0.63 °C.
On the same count and under the same terms, as for `O=C(O)c1ccc2c3c1cccc3c(=O)n1c3ccccc3nc21`, the figure is 1.73 °C; as for `OC1CCC(Oc2cccc3cnc(Nc4ccc5nc[nH]c5c4)nc23)CC1` (centres undefined), 1.84 °C; as for `CN1CCN(Cc2ccc(-c3cnc4[nH]cc(-c5ccc6[nH]ccc6c5)c4c3)cc2)CC1`, 2.72 °C.
On the same count and under the same terms, as for `Cc1cc(N2CCOCC2)cc2[nH]c(-c3c(NC[C@@H](O)c4cccc(Cl)c4)cc[nH]c3=O)nc12`, the figure is 1.15 °C; as for `S=C(NCc1ccc2c(c1)OCO2)N1CCN(c2ncnc3c2oc2ccccc23)CC1` [Amuvatinib (MP-470)], 1.62 °C; as for `COc1cc2c(N3CCN(C(=O)Nc4ccc(OC(C)C)cc4)CC3)ncnc2cc1OCCCN1CCCCC1` [Tandutinib (MLN518)], 0.97 °C.
Same read-out and setting: the result for `COc1cc(-c2cc(-c3ccc(N4CCNCC4)cc3)cnc2C)cc(OC)c1OC` reads -0.02 °C; that for `O=C(Nc1ccc(OC(F)(F)F)cc1)c1sccc1NCc1ccnc2ccccc12`, 0.93 °C.
As to `Cc1nc2ccc(-n3ncc(C(=O)c4cc5ccccc5[nH]4)c3N)cc2[nH]1`, the “thermal shift delta Tm” value was -0.72 °C.
Still for that read-out and setting: as for `CC(C)n1ncnc1-c1cn2c(n1)-c1ccc(O[C@@H](C)C(N)=O)cc1OCC2`, the figure is 0.54 °C; as for `O=C(O)[C@]1(Cc2cccc(Nc3nccs3)n2)CC[C@@H](Oc2cccc(Cl)c2F)CC1`, 5.7 °C; as for `O=C(O)CCC(=O)Nc1ccc(Br)cn1` [Bikinin], 3.66 °C.
Same read-out and setting: the result for `CCOc1cc2ncc(C#N)c(Nc3ccc(OCc4ccccn4)c(Cl)c3)c2cc1NC(=O)/C=C/CN(C)C` [Neratinib (HKI-272)] reads 1.51 °C.
On the same count and under the same terms, the result for `O=C(Nc1cccc(C(F)(F)F)c1)c1cccc2cc(Oc3cc(CO)ncn3)ccc12` reads 1.09 °C; that for `CC1(C)C=Cc2c(ccc3c2OC[C@@H](c2ccc(O)cc2O)C3)O1` [Glabridin], 0.87 °C; that for `COc1ccccc1-c1cc(Nc2cccc(CS(N)(=O)=O)c2)ncn1`, 2.72 °C.
`Cc1ccc(C(=O)Nc2ccc(Oc3cc4cnn(C)c4cc3-c3cn[nH]c3)c(F)c2)c(=O)n1-c1ccc(F)cc1`: the “thermal shift delta Tm” value was found to be 2.31 °C.
On the same count and under the same terms, as for `CCS(=O)(=O)c1cccc(-c2cc(C(=O)NC3CCN(C)CC3)c(C)c3[nH]c4ncc(C)cc4c23)c1`, the figure is 1.61 °C; as for `CCc1cncnc1N1CCN(Cc2nc3ccc(C(F)(F)F)cc3[nH]2)CC1`, 1.5 °C; as for `Cc1ccc(NC(=O)c2ccc(CN3CCN(C)CC3)cc2)cc1Nc1nccc(-c2cccnc2)n1` [Imatinib (STI571)], 1.6 °C.
The same measure, in the same setting: as for `CCn1c(=O)c(-c2ccc(Cl)cc2Cl)cc2cnc(Nc3ccc(N4CCNCC4)c(F)c3)nc21`, the figure is 2.04 °C.
Same read-out and setting: the result for `COc1cc(N2CCN(C)CC2)ccc1Nc1ncc2c(n1)N(C)c1ccccc1C(=O)N2` reads 0.71 °C.
Regarding `CCn1c(-c2nonc2N)nc2cnc(Oc3cccc(NC(=O)c4ccc(OCCN5CCOCC5)cc4)c3)cc21`, the “thermal shift delta Tm” value is 0.1 °C.
Same read-out and setting: the result for `O=C1Cc2c([nH]c3ccc(Br)cc23)-c2ccccc2N1` [Kenpaullone] reads 0.8 °C; that for `COC(=O)Nc1ccc(-c2nc(N3CCOCC3)c3cnn(C4CCN(C(=O)OC)CC4)c3n2)cc1`, 2.22 °C; that for `Nc1ncc(-c2ccnc(Nc3ccncc3)n2)c(CC2CC2)n1`, 0.51 °C.
For `C=CC(=O)Nc1ccc2ncnc(Nc3cccc(Br)c3)c2c1`, the “thermal shift delta Tm” value came to 0.86 °C.
Same read-out and setting: as for `COc1nccc(-c2c(-c3ccc(F)cc3)ncn2C2CCC(O)CC2)n1` (centres undefined), the figure is 1.45 °C; as for `CC(C)Nc1cc(-c2c[nH]c(C(=O)N[C@H](CO)c3cccc(Cl)c3)c2)c(Cl)cn1`, 2.03 °C; as for `CN1CCN(Cc2ccc(NC(=O)Nc3ccc(Oc4ccnc(N)n4)cc3)cc2C(F)(F)F)CC1`, -0.21 °C.
Regarding `O=C(NCCO)c1cccc(-c2cc(Nc3ccc(OC(F)(F)F)cc3)ncn2)c1`, the “thermal shift delta Tm” value was found to be 1.41 °C.
On the same count and under the same terms, as for `CC(C)(O)CNc1ncc(-c2ccnc(Nc3ccnc(Cl)c3)n2)c(CC2CC2)n1`, the figure is 0.99 °C; as for `O=C1NC(=O)C(c2ccccc2[N+](=O)[O-])=C1Nc1ccc(O)c(Cl)c1`, 2.1 °C.
Same read-out and setting: the result for `CCOc1cc(N2CCC(O)CC2)ccc1Nc1ncc2c(n1)N(C)c1ccccc1C(=O)N2C` reads 1.56 °C.
As to `COc1ccc(-c2ccc3ncc4c(c3c2)n(-c2ccc(N3CCNCC3)c(C(F)(F)F)c2)c(=O)n4C)cn1`, the “thermal shift delta Tm” value came out at 1.82 °C.
